This is a sample that favours compounds with a hit; in the whole collection about 1.5% have one here.
BRCA1 expr up – activators of BRCA1 expression. MCF7-BRCA1-FFLuc reporter, luminescence, 48 h; response scale: scaled: vehicle 0%, 10 µM genistein 100%. Potency, µM (series often up to 46.1 µM), without a hit: at the top dose activation, hits mostly activators. AID 624202. 380,000 tested, 1.1% active; note: potency is the fitted concentration of half-maximal effect; nearly all actives have a fitted effect of over 80% in size
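Reporter cells (MCF7, BRCA1 promoter-firefly luciferase) received library compounds across a concentration series for 48 h. End-point luminescence was measured and concentration-effect curves derived after normalization.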
IDH1 R132H inh – human IDH1 R132H inhibition; 390,000 tested, 0.093% active; IDH1-R132H enzyme, NADPH consumption, diaphorase/resazurin fluorescence; O75874; Potency, µM (titrated, usually from 76.6 µM), without a hit: at the highest dose activity change, negative = inhibition, hits mostly inhibitors; AID 602179; note: potency is the fitted concentration of half-maximal effect; % is set by controls: 0 for no effect and ±100 for the full control effect; nearly all actives have a fitted effect of over 65% in size
Target sequence (O75874 whole entry R132H, stated change not applied): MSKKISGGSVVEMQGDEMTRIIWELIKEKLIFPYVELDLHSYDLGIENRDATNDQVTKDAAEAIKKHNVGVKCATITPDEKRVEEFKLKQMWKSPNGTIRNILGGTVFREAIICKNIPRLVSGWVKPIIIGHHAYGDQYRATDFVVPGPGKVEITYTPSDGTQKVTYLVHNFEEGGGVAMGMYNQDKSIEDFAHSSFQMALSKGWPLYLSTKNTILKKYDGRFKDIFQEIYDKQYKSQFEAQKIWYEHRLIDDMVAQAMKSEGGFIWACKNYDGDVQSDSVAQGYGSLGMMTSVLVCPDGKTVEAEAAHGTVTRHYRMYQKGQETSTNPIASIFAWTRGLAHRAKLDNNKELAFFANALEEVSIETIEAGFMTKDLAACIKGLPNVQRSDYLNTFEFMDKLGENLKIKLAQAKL
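IDH1-R132H (0.5 ug/mL) preincubated 30 min with compound, then NADPH (0.016 mM) and alpha-KG (2 mM) added; 80 min at RT, pH 7.5. Remaining NADPH coupled via diaphorase/resazurin to fluorescence (540/590 nm); concentration-response curves normalized to no-enzyme control.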
gsp antagonist – antagonizes gsp, the McCune-Albright syndrome mutation; 340,000 tested, 0.4% active; Potency, µM (series often up to 76.9 µM), for the others: at the top dose activity change, negative = inhibition, usual class: inhibitors; gsp-mutant cells, cAMP HTRF, 30 min; calls by dose curve; cell line not stated here;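 note: intracellular cAMP measured with PDE inhibitor Ro 20-1724 present during compound exposure; potency is the fitted concentration of half-maximal effect; % is set by controls: 0 for no effect and ±100 for the full control effect; nearly all actives have a fitted effect of over 65% in size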
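G418-selected cells were plated in DMEM/10% FBS for 16-24 h at 37C, then treated with compounds plus the PDE inhibitor […] (300 uM solution added) for 30 min at 37C. Intracellular cAMP was measured by HTRF after 30 min lysis at room temperature.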
gsp agonist – gsp mutant agonism. gsp mutant cells, cAMP HTRF, 30 min. Potency, µM (highest dose often 76.9 µM), inactives show top-dose activation (cAMP increase), usual class: activators. 340,000 tested, 0.13% active; active = well fitted activation curve with a large enough effect; inconclusive = small, poorly fitted or top-dose-only effect, or another doubt; inactive = no such curve, though single readings can be large or run the other way; cell line not stated here;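 note: phosphodiesterase inhibitor Ro 20-1724 added with compounds to block cAMP breakdown; potency is the fitted concentration of half-maximal effect; nearly all actives have a fitted effect of over 60% in size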
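Cells in DMEM/10% FBS with G418 were pretreated with compounds in DMSO plus […] (300 uM stock) for 30 min at 37C. cAMP was measured by HTRF (cAMP-d2 plus anti-cAMP antibody-K) after 30 min at room temperature.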
IL-2 act – activates IL-2 in a cell-based reporter assay; IL-2 activation reporter assay, cell-based qHTS; stimulated with anti-CD3/CD4/CD28 beads; in transgenic mouse T cells; activation, % (series mostly up to about 46 µM); 360,000 tested, 0.065% active; in the data active = activation above about 50%; inconclusive = mostly about 30% to 49%; note: 0% is about no effect
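Unstimulated transgenic mouse T cells; 60-min compound exposure; bead-based TCR/CD4/CD28 stimulation; 18 h culture, 37 degrees C; dual fluorescence (EGFP, DsRed) plate cytometry.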
Starred values were filed as active, the others as inactive; ? = inconclusive; . = no result shown; + = active, no number; [ ] = remark or other dose. Unless noted, calls come from the whole dose curve; as a rule, active = well fitted curve in the direction sought with a large enough effect; inconclusive = small, poorly fitted or top-dose-only effect, or another doubt; inactive = no such curve, though single readings can be large; an effect the other way counts as inactive or inconclusive.

SMILES	BRCA1 expr up	IDH1 R132H inh	gsp antagonist	gsp agonist	IL-2 act
Cc1ccc(-c2cc(C(F)(F)F)n3ncc(C(=O)O)c3n2)cc1	-18.7%	3.9%	-13.2%	-3.1%	-2.0
COc1cc(C(=S)N2CCCC2)ccc1OCc1ccc(C)cc1	11.2µM*	6.8%	-14.4%	-4.4%	0.8
COc1ccc(S(N)(=O)=O)cc1C(=O)OCC1CCCCC1	-1.4%	7.8%	-9.4%	-5.6%[15.4 µM]	5.3
COc1cc(OC)c(C2CC(=O)N3CN(c4ccc(C)cc4)CSC3=C2C#N)cc1OC (configuration not stated)	6.31µM*	5.1%	-13.3%	-3.6%	-0.2
CC(C)c1nnc(NC(=O)c2nc(S(=O)(=O)Cc3ccc(F)cc3)ncc2Cl)s1	-31.1%	4.7%	28.2µM*	-17.2%[15.4 µM]	-5.5
CC(C)CC(=O)Nc1cccc(C(=O)Nc2ccccc2C(=O)O)c1	12.4%	4.6%	31.6µM*	12.2%	0.8
O=C(N/N=C/c1ccc2c(c1)OCO2)c1ccc2c(c1)OCCO2	2.4%	7.3%	6.8%	-28.7%	-2.9
O=C(Cc1ccc(F)cc1)Nc1cccc(-c2nc3cccnc3s2)c1	.	-1.3%	.	.	.
O=C(NNC(=O)c1ccc(NC(=O)C2CC2)cc1)c1ccc(F)cc1	0.9%	2.9%	4.2%	22.1%	-0.6
CCCCNc1c(-c2cccc(-c3ccc(OC)cc3)c2)nc2cc(C)ccn12	-47.1%	-4.5%	31.6µM*	?	-0.9
Cn1c(C(=O)NCC2CCCO2)cc2oc3ccccc3c21 (configuration not stated)	3.55µM*	7.2%	7.0%	-23.9%	-0.5
CSc1nnc2[nH]c(=O)cc(C)n12	.	11.0%	.	.	.
c1ccc2c(c1)NC1(CCCCC1)n1c-2nc2ccccc21	?	9.6%	-0.6%	10.1%	0.6
COC(=O)[C@@]12C[C@@H](CC(=O)NCc3cccs3)C(=O)N(Cc3ccco3)C1=CCC(C)(C)C2	.	.	.	.	-0.6
S=C(N/N=C/c1ccc(Br)cc1)N1CCCCC1	8.91µM*	-1.0%	-6.0%	-30.3%	-4.4
COc1ccc(CCNc2oc(COc3ccc(Br)cc3)nc2C#N)cc1OC	-15.1%	-9.3%	39.8µM*	-24.8%	-3.5
O=C(O)c1ccc(CSc2nc3ccccc3o2)cc1	14.4%	-3.9%	-18.0%	0.0%	0.3
COc1cc(C)ccc1OCc1cc(C(=O)N(Cc2c(C)nn(C)c2C)C2CC2)no1	12.6µM*	-2.1%	-8.9%	?	-3.1
Cc1cc(Cl)ccc1Nc1ncccc1C(N)=O	4.47µM*	6.5%	-8.7%	4.1%[15.4 µM]	1.4
Cc1ccc(C(=O)NC(C)CCc2ccccc2)cc1S(=O)(=O)N1CCOCC1 (configuration not stated)	-9.8%	2.1%	0.5%	-3.8%[15.4 µM]	0.5
COc1ccccc1NC(=O)COc1ccc(-c2nn(C)c(=O)c3ccccc23)cc1	14.0%	1.7%	28.2µM*	22.9%[15.4 µM]	2.5
Cc1cccc(NS(=O)(=O)c2ccc(C)c(C(=O)NCC(c3ccco3)N3CCCCC3)c2)c1 (configuration not stated)	-29.8%	12.8%	-1.4%	-6.1%	-4.3
Cc1ccccc1OCC(=O)NCC(=O)OCC(=O)c1ccc2c(c1)CCCC2	17.6%	.	.	.	.
O=C(NCc1ccccc1)C1C(c2ccc3c(c2)OCO3)=Nc2ccccc2N1C(=O)c1ccco1 (configuration not stated)	.	.	.	.	-0.8
CC(C)N1CCC(=NNC(=O)c2ccccc2[N+](=O)[O-])CC1	-8.2%	0.3%	12.1%	-9.2%[15.4 µM]	0.7
SMILES	BRCA1 expr up	IDH1 R132H inh	gsp antagonist	gsp agonist	IL-2 act
O=C(Nc1nccs1)c1ccc(Br)cc1	72.1%	-1.4%	-0.7%	?	0.0
O=C(COc1ccc2ccccc2c1)N1CCCC1	11.2µM*	12.8%	-4.9%	-24.8%	-1.1
CCc1ccc2oc(-c3ccc(C)c(NC(=O)COc4ccc(Cl)cc4)c3)nc2c1	0.0%	.	.	.	.
Cn1c(SCc2ccc(F)cc2)nnc1-c1cnccn1	11.2µM*	-5.3%	-4.4%	-3.8%	2.5
CC(c1ccccc1)N1C(=O)c2ccc(C(=O)Nc3ccc(Br)cc3C(=O)O)cc2C1=O (configuration not stated)	-1.2%	-11.0%	35.5µM*	9.4%	0.3
O=C(Nc1nccs1)c1ccc(Br)s1	10µM*	-4.3%	0.3%	?	0.4
CC1CCCCN1C(=O)COC(=O)c1n[nH]c2ccccc12 (configuration not stated)	10µM*	0.0%	14.4%	?	1.5
COc1ccc(-c2nc3sc(CCNC(=O)c4cc(OC)c(OC)c(OC)c4)c(C)n3n2)cc1	7.94µM*	12.8%	.	.	.
COc1ccc(Cc2nc3ccc(C(=O)NCc4cccc(C)n4)cc3o2)cc1OC	14.3%	13.6%	.	-12.5%	-2.5
CCOC(=O)C1=C[C@@H](CC)N(S(=O)(=O)c2ccc(C)cc2)[C@H]1c1cccs1	-25.7%	.	.	.	-0.9
NC(=O)COC(=O)c1ccccc1OCC(=O)Nc1ccc(Br)cc1	-5.6%	.	.	.	.
CC(C)N1CCC(=NNC(=O)c2cccs2)CC1	8.91µM*	14.5%	3.8%	-6.7%	0.2
Cn1c(=O)c2c(c3ccccc31)OC(C)(C)CC2	0.4%	7.5%	+[activator]	-13.8%[15.4 µM]	-2.2
C=CCSc1n[nH]c(-c2ccc(OCCC)cc2)n1	3.55µM*	5.0%	-7.5%	13.6%	-3.3
CNc1snc(C)c1C(=O)OC(C)C(=O)Nc1ccccc1 (configuration not stated)	-19.6%	-9.9%	-0.9%	-26.5%	-0.6
Cn1cc(CCNC(=O)c2ccc3nc(Cc4ccccc4F)oc3c2)cn1	2.51µM*	-4.7%	-0.5%	-38.3%	-2.8
O=C(COc1cc(F)ccc1[N+](=O)[O-])Nc1ccc2c(c1)OCO2	3.55µM*	-15.6%	5.8%	1.8%	-0.5
CNC(=O)C1CCC(Cn2c(=O)c3sccc3n(CC(=O)NCc3ccc(F)cc3)c2=O)CC1 (configuration not stated)	.	-7.6%	.	.	.
O=C1c2ccccc2C(=O)C1c1ccncc1	24.1%	2.0%	2.8%	?	-1.5
O=C(Nc1ccc2c(c1)OCO2)c1ccc2c(c1)OCO2	-5.1%	7.7%	6.9%	16.1%	0.6
C/C(=N\Nc1nccnc1Cl)c1ccc(O)cc1	67.9%	-4.4%	2.1%	-20.7%	7.3
CC(c1ccccc1)N1CCC(CNC(=S)Nc2cccc(Cl)c2)C1 (configuration not stated)	-40.7%	-12.5%	7.1%	28.2µM*	-0.4
COCCc1nc2ccc(C(=O)N3CCCCC3COC)cc2o1 (configuration not stated)	12.2%	-6.8%	-3.2%	-2.8%	-1.9

Screens from PubChem BioAssay.
